The values below come from PubChem BioAssay (NCI).

Some test systems named below: NCI-H23 lung; NCI-H226 lung; NCI-H322M lung; HOP-62 NSCLC; NCI-H460 lung; A549/ATCC NSCLC; 786-0 renal; COLO 205 colon.
Common to all, as to assay: NCI-60 one-dose screen, 48 h (100 = growth as untreated, 0 = no growth, -100 = all killed)
In a further experiment the test system is HOP-92 NSCLC. The conditions noted are these: 10 µM unless noted.
Another experiment deals with NCI-H522 lung. Particulars: 10 µM unless noted.

Values joined by “and” are separate entries in the source; they are usually repeats but may differ in a detail not shown here. Equal values may be shown once. This is part of a sample that, as a whole, favours compounds with a hit. Of some 83,000 tested, about 20% had one in any assay.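 Assay: single dose, 48 h. Readout: percent growth (0 = no net growth; negative = cell death). Active: <10.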 A number with no mark means an inactive call. Active and inactive are the calls of the source.

In the case of `CCC(CC)COC(=O)c1ccc(O)c(O)c1`, the growth in the experiment on NCI-H23 lung (10 µM unless noted) was 81%; in the experiment on NCI-H226 lung (10 µM unless noted) it was 63.9%; in the experiment with NCI-H322M lung (10 µM unless noted), 85.3%; in the experiment on HOP-62 NSCLC (10 µM unless noted), 50.3%; in the experiment with NCI-H460 lung (10 µM unless noted), 73.8%; in the experiment with HOP-92 NSCLC, 31.1%. Besides, the growth in the experiment with NCI-H522 lung was -5.6% (active); with A549/ATCC NSCLC (10 µM unless noted) it was 52%; in the experiment with 786-0 renal (10 µM unless noted), 78.5%; in the experiment with COLO 205 colon (10 µM unless noted), 95.7%.

`Cc1ccc2c(ccc3c[n+]4c5ccccc5ccc4n32)c1`: the growth with NCI-H23 lung (10 µM unless noted) is 10.4%; with NCI-H226 lung (10 µM unless noted), 7.48% (active); in the experiment with NCI-H322M lung (10 µM unless noted) it was 12.7%; in the experiment on HOP-62 NSCLC (10 µM unless noted) it was 0.81% (active); in the experiment with NCI-H460 lung (10 µM unless noted) it was 1.99% (active); with HOP-92 NSCLC, -11.1% (active). Also, the growth was -33.4% (active) with NCI-H522 lung, 4.82% (active) in the experiment with A549/ATCC NSCLC (10 µM unless noted), 27.4% in the experiment on 786-0 renal (10 µM unless noted) and -34.2% (active) in the experiment on COLO 205 colon (10 µM unless noted).

As for `CNc1ccc(N)cc1`, the growth in the experiment on NCI-H23 lung (10 µM unless noted) is 103%; in the experiment with NCI-H226 lung (10 µM unless noted), 96.4%; in the experiment with NCI-H322M lung (10 µM unless noted), 103%; in the experiment with HOP-62 NSCLC (10 µM unless noted), 106%; in the experiment on NCI-H460 lung (10 µM unless noted), 106%; with HOP-92 NSCLC, 135%. The growth with NCI-H522 lung is 87.5%; in the experiment on A549/ATCC NSCLC (10 µM unless noted), 111%; in the experiment with 786-0 renal (10 µM unless noted), 110%; in the experiment with COLO 205 colon (10 µM unless noted), 141%.

Turning to `O=C(O)C1C2CC3C(OC(=O)C31)C2Br` (stereo not drawn), the growth in the experiment on NCI-H23 lung (10 µM unless noted) was 103% and 95.4%; with NCI-H226 lung (10 µM unless noted), 88.3% and 90.7%; with NCI-H322M lung (10 µM unless noted), 101% and 106%; in the experiment on HOP-62 NSCLC (10 µM unless noted), 92.8% and 99.4%; with NCI-H460 lung (10 µM unless noted), 98.3% and 100%; in the experiment with HOP-92 NSCLC it was 91% and 94.2%. Moreover, the growth in the experiment on NCI-H522 lung was 72.9% and 95.6%; in the experiment on A549/ATCC NSCLC (10 µM unless noted), 79.6% and 101%; in the experiment with 786-0 renal (10 µM unless noted) it was 105% and 99%; with COLO 205 colon (10 µM unless noted), 97.1% and 103%.

As for `NC1=CC(=O)c2ccccc2C1=O`, the growth in the experiment on NCI-H23 lung (10 µM unless noted) is 40.2%; in the experiment with NCI-H226 lung (10 µM unless noted) it was 91.7%; in the experiment on NCI-H322M lung (10 µM unless noted), 97%; in the experiment with HOP-62 NSCLC (10 µM unless noted), 80.9%; in the experiment with NCI-H460 lung (10 µM unless noted) it was 89.8%; with HOP-92 NSCLC, 91.4%. Besides, the growth in the experiment with NCI-H522 lung was 89.4%; with A549/ATCC NSCLC (10 µM unless noted), 75.9%; in the experiment on 786-0 renal (10 µM unless noted) it was 105%; in the experiment with COLO 205 colon (10 µM unless noted), 104%.

As for `CCCCCCCCCCCCCCCCCCOP(=O)([O-])OC1CC[N+](C)(C)CC1`, the growth in the experiment with NCI-H23 lung (10 µM unless noted) was 76.2% and 60.8%; in the experiment on NCI-H226 lung (10 µM unless noted), 48.9% and 18.8%; with NCI-H322M lung (10 µM unless noted), 59.2% and 40%; in the experiment with HOP-62 NSCLC (10 µM unless noted) it was 5.84% (active) and -72.5% (active); with NCI-H460 lung (10 µM unless noted), 1.19% (active) and -34.8% (active); in the experiment on HOP-92 NSCLC, -25.3% (active). The growth with NCI-H522 lung is -52.1% (active) and -87.8% (active); in the experiment with A549/ATCC NSCLC (10 µM unless noted), 17.1% and 38.2%; in the experiment on 786-0 renal (10 µM unless noted), -28.4% (active) and -54.9% (active); in the experiment on COLO 205 colon (10 µM unless noted) it was -34.2% (active) and -30.8% (active).

For the compound `O=C(Nc1ccccc1)c1cc(Cl)ccc1O`, the growth is 53% in the experiment on NCI-H23 lung (10 µM unless noted); 74% in the experiment on NCI-H226 lung (10 µM unless noted); 83.1% with NCI-H322M lung (10 µM unless noted); 63.5% with HOP-62 NSCLC (10 µM unless noted); 37.4% in the experiment on NCI-H460 lung (10 µM unless noted); 14.5% in the experiment on HOP-92 NSCLC. The growth is 10.3% in the experiment with NCI-H522 lung, 33.7% with A549/ATCC NSCLC (10 µM unless noted), 59.7% in the experiment with 786-0 renal (10 µM unless noted) and 109% with COLO 205 colon (10 µM unless noted).

Regarding `CCOc1ccc(-c2nc3ccc(-c4nc5ccc(N6CCN(C)CC6)cc5[nH]4)cc3[nH]2)cc1`, the growth in the experiment with NCI-H23 lung (10 µM unless noted) is -71.7% (active); in the experiment with NCI-H226 lung (10 µM unless noted), -85.5% (active); in the experiment on NCI-H322M lung (10 µM unless noted), -84.7% (active); in the experiment on HOP-62 NSCLC (10 µM unless noted), -87.5% (active); in the experiment with NCI-H460 lung (10 µM unless noted) it was -90.7% (active); in the experiment on HOP-92 NSCLC it was -56.3% (active). The growth in the experiment with NCI-H522 lung is -65.5% (active); in the experiment with A549/ATCC NSCLC (10 µM unless noted), -80.7% (active); in the experiment on 786-0 renal (10 µM unless noted), -90.6% (active); in the experiment with COLO 205 colon (10 µM unless noted), -96.5% (active).

Consider `O=C1C=CC(=O)N1C1c2ccccc2-c2ccccc21`, for which the growth was 98.1% with NCI-H23 lung (10 µM unless noted); 95.6% with NCI-H226 lung (10 µM unless noted); 94.6% in the experiment with NCI-H322M lung (10 µM unless noted); 96.3% with HOP-62 NSCLC (10 µM unless noted); 96.5% with NCI-H460 lung (10 µM unless noted); 67.5% in the experiment on HOP-92 NSCLC. The growth was 29.4% in the experiment on NCI-H522 lung, 91.4% in the experiment with A549/ATCC NSCLC (10 µM unless noted), 75.2% in the experiment on 786-0 renal (10 µM unless noted) and 20% in the experiment on COLO 205 colon (10 µM unless noted).

In the case of `CN(C)C(=O)c1ccc(SC(=S)NCc2ccccc2)cc1`, the growth with NCI-H23 lung (10 µM) is 109%; in the experiment with NCI-H23 lung (100 µM), 5.21% (active); in the experiment on NCI-H226 lung (10 µM) it was 112%; with NCI-H226 lung (100 µM), 102%; with NCI-H322M lung (10 µM) it was 110%; in the experiment with NCI-H322M lung (100 µM) it was 58.2%. Besides, the growth in the experiment on HOP-62 NSCLC (10 µM) is 107%; with HOP-62 NSCLC (100 µM) it was 46.5%; with NCI-H460 lung (10 µM) it was 105%; in the experiment with NCI-H460 lung (100 µM) it was 8.96% (active); in the experiment with HOP-92 NSCLC, -10.3% [100 µM] (active); in the experiment on NCI-H522 lung, -48.7% [100 µM] (active). For the same compound, the growth in the experiment with A549/ATCC NSCLC (10 µM) was 105%; in the experiment on A549/ATCC NSCLC (100 µM), 34.4%; with 786-0 renal (10 µM), 109%; with 786-0 renal (100 µM), -17.6% (active); in the experiment with COLO 205 colon (10 µM), 101%; with COLO 205 colon (100 µM) it was -11.4% (active).

Regarding `O=C(/C=C/c1cccc(Cl)c1)c1ccccc1`, the growth with NCI-H23 lung (10 µM unless noted) was 95.5% and 97.5%; in the experiment on NCI-H226 lung (10 µM unless noted), 94.2% and 74.4%; in the experiment on NCI-H322M lung (10 µM unless noted), 90.7% and 81.9%; in the experiment with HOP-62 NSCLC (10 µM unless noted), 112% and 89.9%; in the experiment with NCI-H460 lung (10 µM unless noted) it was 101% and 95.9%; in the experiment on HOP-92 NSCLC, 88.1%. The growth was 82.3% and 48.4% in the experiment on NCI-H522 lung; 83.6% and 86.7% in the experiment on A549/ATCC NSCLC (10 µM unless noted); 88.3% and 77.5% in the experiment with 786-0 renal (10 µM unless noted); 115% and 105% in the experiment on COLO 205 colon (10 µM unless noted).
